Measured values as given in the supplement of paper PMC9694430.
Where a name gives a salt, the structure may show the parent alone.

Tested on: LOC_OS01G01410-cb001
Assay: thermal shift delta Tm vs DMSO control; higher = stronger stabilization (binding)
Settings: 12.5 µM; protein concentration 2 µM
Summary of the method: (§1)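 Purified, E. coli-expressed rice kinase domain constructs were tested by differential scanning fluorimetry in 96-well plates: 19.5 μl of 2 μM kinase in 100 mM potassium phosphate pH 7.5, 150 mM NaCl, 10% glycerol, 5 × SYPRO Orange, plus compound in DMSO. Fluorescence was read from 25°C to 95°C at 0.05°C/s. Melting temperatures came from Boltzmann fits, and the shift is the triplicate mean relative to protein with DMSO alone.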

SMILES	thermal shift delta Tm
COc1cc(C(=O)N2CCC(N3CCN(C)CC3)CC2)ccc1Nc1ncc2c(n1)N(C)c1ccccc1C(=O)N2C	0.19 °C
Cc1nc(Nc2n[nH]c3c2CN(C(=O)N[C@H](CN(C)C)c2ccccc2)C3(C)C)c2sccc2n1	0.37 °C
CC(C)(C)c1cc(NC(=O)Nc2ccc(Oc3ccnc4[nH]c(=O)cnc34)cc2F)n(-c2ccccc2)n1	-0.24 °C
CN1CC[C@H](c2c(O)cc(O)c3c(=O)cc(-c4ccccc4Cl)oc23)[C@H](O)C1 [Flavopiridol HCl]	0.19 °C
CCC(=O)Nc1cccc(Oc2nc(Nc3ccc(N4CCN(C)CC4)cc3OC)ncc2Cl)c1	0.36 °C
N#CC(=C(/N)Sc1ccccc1N)/C(C#N)=C(\N)Sc1ccccc1N	1.35 °C
Clc1ccc(C2(c3ccc(-c4cn[nH]c4)cc3)CCNCC2)cc1	0.09 °C
O=c1c(O)c(-c2cc(O)c(O)c(O)c2)oc2cc(O)cc(O)c12 [Myricetin]	2.93 °C
CN1CCN(Cc2ccc(NC(=O)Nc3ccc(Oc4ccnc(N)n4)cc3)cc2C(F)(F)F)CC1	0.75 °C
CN1CCN(c2nc(C3=C(c4c[nH]c5ccccc45)C(=O)NC3=O)c3ccccc3n2)CC1 [Sotrastaurin]	0.84 °C
O=C(c1ccc(/C=C/c2n[nH]c3ccccc23)cc1)N1CCNCC1	5.18 °C
N#CC1(c2ccc(NC(=O)c3cccnc3NCc3ccncc3)cc2)CCCC1 [Apatinib]	1.1 °C
Cc1cc(O)c(-c2ccc([C@@H](C)CN)cc2)c2c1[nH]c(=O)c1sccc12 [OTS514 hydrochloride]	0.18 °C
Oc1cc(O)cc(/C=C/c2ccc(O)c(O)c2)c1 [Piceatannol]	1.39 °C
COc1cc(N2CCC(N(C)C)CC2)ccc1Nc1ncc(Cl)c(Nc2ccccc2P(C)(C)=O)n1	0.42 °C
O=C1NC(=O)C(c2ccccc2[N+](=O)[O-])=C1Nc1ccc(O)c(Cl)c1	0.62 °C
O=C(O)c1ccc(Nc2ncc3c(n2)-c2ccc(Cl)cc2C(c2c(F)cccc2F)=NC3)cc1	1.36 °C
CCN1CCN(Cc2ccc(Nc3ncc(F)c(-c4cc(F)c5nc(C)n(C(C)C)c5c4)n3)nc2)CC1	1.5 °C
Cc1cc(CN2CCN(c3c(Br)cnc4nc(-c5ccc(N6CCN(C)CC6)cc5)[nH]c34)CC2)no1	4.15 °C

SMILES	thermal shift delta Tm
Cn1ncc(Cl)c1-c1cc(C(=O)N[C@H](CN)Cc2ccc(F)c(F)c2)oc1Cl	-0.41 °C
CCS(=O)(=O)Nc1ccc2c(c1)/C(=C(/Nc1ccc(CN3CCCCC3)cc1)c1ccccc1)C(=O)N2 [Hesperadin]	1.67 °C
CC1(COc2ccc3c(c2)ncn3-c2ccc3cccc(N4CCC(N)CC4)c3n2)COC1	1.38 °C
Oc1cccc(-c2nc(N3CCOCC3)c3oc4ncccc4c3n2)c1	0.96 °C
O=C(O)c1ccc(-c2c[nH]c3ncc(-c4ccccc4)cc23)cc1C1CCCC1	5.06 °C
C[C@H](CN(C)C)Oc1nc(Nc2cc3cccc(Cl)c3cn2)cnc1C#N	0.28 °C
CC(C)(C)c1nc(-c2ccc(NC(=O)Nc3cccc(C(F)(F)F)c3)c3ccccc23)c2c(N)nccn12 [kira6]	0.7 °C
COc1ccc(COc2ccc(Cc3cnc(N)nc3N)cc2OC)cc1	-0.12 °C
COc1cc(-c2cc(-c3ccc(N4CCNCC4)cc3)cnc2C)cc(OC)c1OC	1.74 °C
CC(C)Nc1cc(-c2c[nH]c(C(=O)N[C@H](CO)c3cccc(Cl)c3)c2)c(Cl)cn1	6.3 °C
COc1c(C)c(C(=O)c2ccc(N)c(C(=O)O)c2)n2ccccc12	0.21 °C
CN(C)C/C=C/C(=O)Nc1cc2c(Nc3ccc(F)c(Cl)c3)ncnc2cc1O[C@H]1CCOC1 [Afatinib (BIBW2992)]	1.12 °C
CN1CC[C@H](c2c(O)cc(O)c3c(=O)cc(-c4ccccc4Cl)oc23)[C@H](O)C1 [Flavopiridol (Alvocidib)]	0.72 °C
CC(C)Oc1ccc(-c2nn([C@@H](C)c3oc4ccc(F)cc4c(=O)c3-c3cccc(F)c3)c3ncnc(N)c23)cc1F	0.45 °C
N#Cc1ccc2ncnc(NCCc3ccccc3)c2c1 [Senexin A]	1.49 °C
CN(C)C/C=C/C(=O)Nc1ccc(C(=O)Nc2cccc(Nc3ncc(Cl)c(-c4c[nH]c5ccccc45)n3)c2)cc1	4.03 °C
COc1cc2c(cc1OC)[C@@H]1C(=O)c3ccc4c(c3O[C@@H]1CO2)C=CC(C)(C)O4 [Deguelin]	0.07 °C
CC(C)(C)c1cnc(CSc2cnc(NC(=O)C3CCNCC3)s2)o1	1.11 °C
CNC(=O)c1ccccc1Nc1cc(Nc2ccc(N3CCOCC3)cc2OC)ncc1C(F)(F)F	0.48 °C

Tested on: LOC_OS01G02750-cb003
Assay: as above
Settings: 12.5 µM; protein concentration 2 µM
Summary of the method: as §1

SMILES	thermal shift delta Tm
COc1cc(C(=O)N2CCC(N3CCN(C)CC3)CC2)ccc1Nc1ncc2c(n1)N(C)c1ccccc1C(=O)N2C	0.47 °C
Cc1nc(Nc2n[nH]c3c2CN(C(=O)N[C@H](CN(C)C)c2ccccc2)C3(C)C)c2sccc2n1	2.46 °C
CC(C)(C)c1cc(NC(=O)Nc2ccc(Oc3ccnc4[nH]c(=O)cnc34)cc2F)n(-c2ccccc2)n1	1.82 °C
CN1CC[C@H](c2c(O)cc(O)c3c(=O)cc(-c4ccccc4Cl)oc23)[C@H](O)C1 [Flavopiridol HCl]	0.76 °C
CCC(=O)Nc1cccc(Oc2nc(Nc3ccc(N4CCN(C)CC4)cc3OC)ncc2Cl)c1	1.2 °C
N#CC(=C(/N)Sc1ccccc1N)/C(C#N)=C(\N)Sc1ccccc1N	1.84 °C
Clc1ccc(C2(c3ccc(-c4cn[nH]c4)cc3)CCNCC2)cc1	0.73 °C
O=c1c(O)c(-c2cc(O)c(O)c(O)c2)oc2cc(O)cc(O)c12 [Myricetin]	26.2 °C
CN1CCN(Cc2ccc(NC(=O)Nc3ccc(Oc4ccnc(N)n4)cc3)cc2C(F)(F)F)CC1	4.82 °C
CN1CCN(c2nc(C3=C(c4c[nH]c5ccccc45)C(=O)NC3=O)c3ccccc3n2)CC1 [Sotrastaurin]	3.23 °C
O=C(c1ccc(/C=C/c2n[nH]c3ccccc23)cc1)N1CCNCC1	3.06 °C
N#CC1(c2ccc(NC(=O)c3cccnc3NCc3ccncc3)cc2)CCCC1 [Apatinib]	0.48 °C
Cc1cc(O)c(-c2ccc([C@@H](C)CN)cc2)c2c1[nH]c(=O)c1sccc12 [OTS514 hydrochloride]	0.75 °C
Oc1cc(O)cc(/C=C/c2ccc(O)c(O)c2)c1 [Piceatannol]	1.52 °C
COc1cc(N2CCC(N(C)C)CC2)ccc1Nc1ncc(Cl)c(Nc2ccccc2P(C)(C)=O)n1	-0.8 °C
O=C1NC(=O)C(c2ccccc2[N+](=O)[O-])=C1Nc1ccc(O)c(Cl)c1	-1.98 °C
O=C(O)c1ccc(Nc2ncc3c(n2)-c2ccc(Cl)cc2C(c2c(F)cccc2F)=NC3)cc1	-0.24 °C
CCN1CCN(Cc2ccc(Nc3ncc(F)c(-c4cc(F)c5nc(C)n(C(C)C)c5c4)n3)nc2)CC1	2.83 °C
Cc1cc(CN2CCN(c3c(Br)cnc4nc(-c5ccc(N6CCN(C)CC6)cc5)[nH]c34)CC2)no1	1.45 °C

SMILES	thermal shift delta Tm
Cn1ncc(Cl)c1-c1cc(C(=O)N[C@H](CN)Cc2ccc(F)c(F)c2)oc1Cl	1.78 °C
CCS(=O)(=O)Nc1ccc2c(c1)/C(=C(/Nc1ccc(CN3CCCCC3)cc1)c1ccccc1)C(=O)N2 [Hesperadin]	4.74 °C
CC1(COc2ccc3c(c2)ncn3-c2ccc3cccc(N4CCC(N)CC4)c3n2)COC1	7.03 °C
Oc1cccc(-c2nc(N3CCOCC3)c3oc4ncccc4c3n2)c1	0.09 °C
O=C(O)c1ccc(-c2c[nH]c3ncc(-c4ccccc4)cc23)cc1C1CCCC1	4.25 °C
C[C@H](CN(C)C)Oc1nc(Nc2cc3cccc(Cl)c3cn2)cnc1C#N	1.3 °C
CC(C)(C)c1nc(-c2ccc(NC(=O)Nc3cccc(C(F)(F)F)c3)c3ccccc23)c2c(N)nccn12 [kira6]	9.79 °C
COc1ccc(COc2ccc(Cc3cnc(N)nc3N)cc2OC)cc1	1.12 °C
COc1cc(-c2cc(-c3ccc(N4CCNCC4)cc3)cnc2C)cc(OC)c1OC	0.65 °C
CC(C)Nc1cc(-c2c[nH]c(C(=O)N[C@H](CO)c3cccc(Cl)c3)c2)c(Cl)cn1	1.26 °C
COc1c(C)c(C(=O)c2ccc(N)c(C(=O)O)c2)n2ccccc12	1.05 °C
CN(C)C/C=C/C(=O)Nc1cc2c(Nc3ccc(F)c(Cl)c3)ncnc2cc1O[C@H]1CCOC1 [Afatinib (BIBW2992)]	-0.19 °C
CN1CC[C@H](c2c(O)cc(O)c3c(=O)cc(-c4ccccc4Cl)oc23)[C@H](O)C1 [Flavopiridol (Alvocidib)]	0.39 °C
CC(C)Oc1ccc(-c2nn([C@@H](C)c3oc4ccc(F)cc4c(=O)c3-c3cccc(F)c3)c3ncnc(N)c23)cc1F	1.4 °C
N#Cc1ccc2ncnc(NCCc3ccccc3)c2c1 [Senexin A]	1.5 °C
CN(C)C/C=C/C(=O)Nc1ccc(C(=O)Nc2cccc(Nc3ncc(Cl)c(-c4c[nH]c5ccccc45)n3)c2)cc1	6.62 °C
COc1cc2c(cc1OC)[C@@H]1C(=O)c3ccc4c(c3O[C@@H]1CO2)C=CC(C)(C)O4 [Deguelin]	0.45 °C
CC(C)(C)c1cnc(CSc2cnc(NC(=O)C3CCNCC3)s2)o1	10.9 °C
CNC(=O)c1ccccc1Nc1cc(Nc2ccc(N3CCOCC3)cc2OC)ncc1C(F)(F)F	1.23 °C
